Screening results deposited in PubChem by National Center for Advancing Translational Sciences (NCATS).
TDP1 cell noCPT: qHTS for Inhibitors of human tyrosyl-DNA phosphodiesterase 1 (TDP1): qHTS in cells in absence of CPT; DT40 Tdp1-/- hTDP1 cells, no CPT, ATP luminescence, 48 h; Potency, µM (highest dose often 46.2 µM), for the others: at the highest dose activity change, negative = growth inhibition, actives largely listed as inhibitors; actives 15% (n = 420,000); AID 686978, 2013; also: nearly all actives have a fitted effect of over 55% in size
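Cells were dispensed at 400 per well, compounds added by pin tool, plates incubated ≥48 hr at 37 °C, then CellTiter-Glo added for 30 min at room temperature before luminescence reading. Line: DT40 Tdp1-/- complemented with hTDP1; camptothecin omitted.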
HT1080NT lethal: kills 2HG-producing HT-1080-NT fibrosarcoma cells. Potency, µM (doses to about 46.1 µM), for the others: at the top dose activity, negative = less viability, most hits filed as cytotoxic. actives 1.6% (n = 360,000). HT-1080-NT fibrosarcoma viability, CellTiter-Glo ATP luminescence, 48 h. AID 686970;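 also: NT is the 2HG producing partner of a matched IDH1 knockdown line; 0% = DMSO-treated cells and -100% = media-only wells without cells; nearly all actives have a fitted effect of over 55% in size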
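HT-1080-NT; 750 cells/well; 5% FBS RPMI; 48 h compound, 37 degrees C; CellTiter-Glo luminescence; curve fitting and curve-class assignment.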
HT1080 IDH1KD tx: toxicity to HT-1080 IDH1 knockdown cells (counter line). HT-1080 IDH1 knockdown viability, ATP luminescence, 48 h. Potency, µM (doses to about 46.1 µM), inactives show at the highest dose activity, negative = toxicity, hits mostly cytotoxic. actives 2% (n = 360,000). AID 686971;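 also: 0% = DMSO wells and -100% = cell-free medium wells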
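CellTiter-Glo luminescence after 48 h compound exposure at 37 degrees C of IDH1-knockdown HT-1080 cells in 5% FBS RPMI. %Activity scaled between DMSO wells and cell-free media wells, with curves fitted and assigned curve classes.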
KB-3-1 tox: KB-3-1 parental cell cytotoxicity. KB-3-1 viability, CellTiter-Glo ATP luminescence, 72 h. Potency, µM (highest dose often 46.1 µM), most hits filed as cytotoxic. actives 1.4% (n = 400,000); also: nearly all actives have a fitted effect of over 60% in size
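Parental KB-3-1 viability, qHTS format: 72 h compound exposure, 37 °C; CellTiter-Glo; media-only wells and DMSO plates as controls; concentration-effect fits on corrected data.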
TDP1 cell CPT: growth inhibition of DT40 Tdp1-/-;hTDP1 cells with camptothecin (screen for TDP1 inhibitors); actives 12% (n = 420,000); chicken DT40 Tdp1-/-;hTDP1 cells + 20 nM CPT, ATP luminescence, 48 h; AID 686979; Potency, µM (titrated, usually from 46.2 µM), inactives show at the highest dose activity change, negative = growth inhibition, hits mostly inhibitors; also: nearly all actives have a fitted effect of over 55% in size
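Chicken DT40 Tdp1-/- cells stably complemented with human TDP1 were seeded at 400 cells/well in medium containing 20 nM camptothecin, exposed to pin-transferred compounds, and grown at 37 °C for at least 48 hr. Viability was read as ATP luminescence.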
KB-V1 MDR tox: kills drug-selected multidrug resistant KB-V1 cells | KB-V1 MDR cells viability, CellTiter-Glo, 72 h | Potency, µM (top dose mostly 46.1 µM), actives largely listed as cytotoxic | actives 3.4% (n = 400,000) | AID 1347076; also: nearly all actives have a fitted effect of over 60% in size
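KB-V1, DMEM (no phenol red) + 10% FBS; cpd pin-transferred, titration series; 72 h, 37 degrees C; CellTiter-Glo, luminescence. Data normalized, curve-fit.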
* marks the source's active call; other numbers are inactive results; i = inactive; u = inconclusive; x = no result shown. Most compounds without a hit are left out; they make up all but 19% or so of the library. Calls follow the shape of the dose curve; as a rule, active = well fitted curve in the direction sought with a large enough effect; inconclusive = small, poorly fitted or top-dose-only effect, or another doubt; inactive = no such curve, though single readings can be large; an effect the other way counts as inactive or inconclusive. Unless noted, % is scaled to controls: 0 for no effect and ±100 for the full control effect; potency is read from the fitted curve at half-maximal effect.

SMILES | TDP1 cell noCPT | HT1080NT lethal | HT1080 IDH1KD tx | KB-3-1 tox | TDP1 cell CPT | KB-V1 MDR tox
CCCCc1c(Cc2ccccc2)ncn1CCc1ccccc1OC | 5.17µM* | u | 18.4µM* | 20.6µM* | 2.91µM* | 18.4µM*
CC1CCCCN1S(=O)(=O)c1ccc2c(c1)CCN2C(=O)C1CC1 (stereo not drawn) | -8.2% | -0.8% | -13.1% | i | -18.1% | i
CCOC(=O)c1ccc(NC(=O)CCC(=O)N2CCSc3ccccc32)cc1 | 13µM* | x | x | x | 23.1µM* | x
COCCN(Cc1cc2cc(C)ccc2n2nnnc12)C(=S)Nc1ccc(C)cc1 | 23.1µM* | -5.9% | -8.6% | i | 18.4µM* | u
Cc1onc(-c2ccccc2Cl)c1C(=O)NCCn1c(C)cc2ccccc21 | 29.1µM* | 0.0% | -2.4% | i | u | i
Cc1cc(N2CCOCC2)nc2ccc(NC(=O)C3CCCCC3)cc12 | 10µM* | x | x | u | 12.6µM* | i
CC(=O)O[C@]1(C)CC[C@]23CC1C(C)(C)C2CC[C@@H]3C (stereo partly drawn) | 15.2% | x | x | x | -6.7% | x
CCN1C(=O)[C@H]2[C@@H](c3ccc(SC4CCCCC4)cc3)N3CCCC[C@@]3(C(=O)OC)[C@H]2C1=O | 16.4µM* | 13.4% | 1.1% | u | 14.6µM* | i
CCc1ccccc1NC(=O)C1CCN(C2=NS(=O)(=O)C(c3ccc(C)c(C)c3)=C2C)CC1 | u | x | x | i | u | i
CC(=O)N1CCCc2cc(S(=O)(=O)N(C)CC(=O)Nc3ccc(C)cc3C)ccc21 | u | x | x | i | u | u
O=C(CN1CCN(S(=O)(=O)c2ccc(F)cc2)CC1)NCC1(N2CCOCC2)CCCCC1 | -3.9% | 16.8% | -10.1% | i | -0.7% | i
O=C(CNS(=O)(=O)c1ccc(Br)cc1)N1CCN(c2ccc(F)cc2)CC1 | 18.4µM* | -13.6% | -23.5% | u | u | u
Cc1ccc(NC(=O)CSc2nc3ccc(NC(=O)c4cccs4)cc3s2)cc1 | u | x | x | i | -25.9% | i
COc1ccc(C)cc1NC(=O)c1ccc2c(c1)CCN2S(=O)(=O)c1ccc(Cl)cc1 | -3.4% | x | x | i | -25.6% | i
COc1cc2c(cc1OC)C(c1ccccc1[N+](=O)[O-])=NCC2 | 2.91µM* | 2.8% | 4.3% | i | 5.8µM* | i
Cc1coc2c(C)c3oc(=O)c(CCC(=O)NCCC(=O)O)c(C)c3cc12 | -0.8% | 2.7% | -0.2% | i | 23.2% | i
O=C(N/N=C/c1ccc(F)cc1)c1cc(-c2ccccn2)nc2ccccc12 | -19.5% | -2.3% | -8.0% | i | u | i
COc1ccc(/C=C2\SC(=S)N(CCC(=O)NCCCn3ccnc3)C2=O)cc1 | 16.4µM* | 2.6% | 1.8% | i | u | i
CN(C)C(=O)CCc1nc(-c2ccc(C(C)(C)C)cc2)no1 | 20.6µM* | -7.2% | -6.3% | i | 16.4µM* | u
Cc1ccc(S(=O)(=O)Nc2cc3c4c(c2)CCC(=O)N4CCC3)cc1 | 20.6µM* | -14.5% | -3.8% | i | u | i
CC(C)(C)N1CSC(=S)N(Cc2ccccc2)C1 | 4.61µM* | 18.5% | 1.9% | i | 5.17µM* | u
CCOC(=O)C1=C(COC(=O)CNS(=O)(=O)c2c(F)cc(F)cc2Br)NC(=O)NC1C (stereo not drawn) | 10.7% | 4.2% | 8.2% | i | 0.1% | i
COc1ccc(C2C(C#N)=C(N)N(c3cccnc3)C3=C2C(=O)CC(C)(C)C3)cc1OC (stereo not drawn) | u | -0.6% | 10.9% | i | 23.1µM* | i
Cc1c(C(=S)Nc2ccccc2)cnn1-c1ccc([N+](=O)[O-])cc1 | u | -24.9% | -29.9% | u | 16.4µM* | 18.4µM*
Cc1ccc(C(=O)Nc2ccc3oc(-c4ccncc4)nc3c2)c(Cl)c1 | u | x | x | i | -29.5% | i
SMILES | TDP1 cell noCPT | HT1080NT lethal | HT1080 IDH1KD tx | KB-3-1 tox | TDP1 cell CPT | KB-V1 MDR tox
CN(CC(=O)Nc1ccc(F)c(F)c1F)C(=O)CC1CCCCC1 | u | -2.8% | -9.5% | i | -26.2% | 14.6µM*
Cc1c(C)n(Cc2ccc(Cl)cc2)c2ccc(C(=O)NCCN3CCOCC3)cc12 | u | u | u | u | u | i
O=C(NCC1CCCCC1)c1cccc(-c2ccc(O)cc2)c1 | 20.6µM* | u | u | i | u | i
CCOc1ccc(-n2c(SCC(=O)N3CCCCC3)nc3c([nH]c4ccccc43)c2=O)cc1 | u | x | x | i | -29.6% | i
Cc1cc(C)cc(-n2ccnc(NCc3ccc(F)cc3)c2=O)c1 | u | x | x | i | u | i
CCNC(=O)C1CCN(c2nc3ccccc3nc2C(F)(F)F)CC1 | u | x | x | i | u | i
O=C(NC1CCN(Cc2ccccc2)CC1)c1c(Cl)cccc1Cl | -1.0% | -0.7% | -3.4% | i | 4.3% | i
O=C(Cn1c(=O)nc(-c2ccccc2F)c2cc(Cl)ccc21)Nc1ccccc1C(F)(F)F | u | x | x | x | -28.4% | x
CC1(C(=O)NCc2ccccc2Br)CCN1Cc1csc2ccccc12 (stereo not drawn) | u | u | u | i | u | u
CCc1nc2ccc(C(=O)Nc3ccc(OC)c(OC)c3)cn2c1N(C)CCC(C)C | u | 15.7% | 16.8% | i | u | i
COc1cc(OC)cc(C(=O)Nc2ccc(-c3nc4ccccc4s3)cc2C)c1 | x | x | x | i | x | i
C/C(=N\NC(=O)c1cc(-c2ccccc2C)nc2ccccc12)c1cccnc1 | u | -0.6% | -2.2% | x | u | x
COc1ccc(N2CCN(C(c3cc4cc(C)ccc4[nH]c3=O)c3nnnn3Cc3ccccc3)CC2)cc1 (stereo not drawn) | u | -8.4% | -11.5% | u | u | i
COc1cc(C2C(C#N)=C(N)N(Nc3ccccc3)C3=C2C(=O)CC(C)(C)C3)ccc1OCc1cccc(F)c1 (stereo not drawn) | u | u | u | i | u | i
Fc1cccc(-n2ncc3c2ncn2nc(COc4ccc(Cl)cc4)nc32)c1 | -5.5% | x | x | x | -3.6% | x
